SW480 rereplic = A quantitative high throughput screen for small molecules that induce DNA re-replication in SW480 colon adenocarcinoma cells. AID 624297, 2012. actives 1.8% (n = 340,000). SW480 DNA re-replication, Hoechst DNA content imaging, 48 h. Potency, µM (top dose mostly 46.1 µM), actives largely listed as activators; further: nearly all actives have a fitted effect of over 55% in size
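Image-based DNA-content assay: after two days of treatment, nuclei were labelled with the DNA dye Hoechst and imaged, and hits were compounds raising the count of nuclei showing high fluorescence intensity.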
KB-3-1 tox = qHTS assay for MDR1-selective chemotherapeutics: Primary screen using the parental adenocarcinoma cell KB-3-1. actives 1.4% (n = 400,000). Potency, µM (highest dose often 46.1 µM), most hits filed as cytotoxic. AID 1347075, 2019. KB-3-1 viability, CellTiter-Glo ATP luminescence, 72 h; further: nearly all actives have a fitted effect of over 60% in size
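Using CellTiter-Glo luminescence, growth of non-resistant KB-3-1 adenocarcinoma cells is assessed 72 h after pin-tool compound addition at 37 °C. Normalized responses across the concentration series yield fitted curves.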
HT1080-NT tox = qHTS for induction of synthetic lethality in tumor cells producing 2HG: qHTS for the HT-1080-NT fibrosarcoma cell line; HT-1080-NT fibrosarcoma viability, CellTiter-Glo ATP luminescence, 48 h; Potency, µM (top dose mostly 46.1 µM), actives largely listed as cytotoxic; AID 686970, 2013; actives 1.6% (n = 360,000);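 further: NT is the 2HG producing partner of a matched IDH1 knockdown line; nearly all actives have a fitted effect of over 55% in size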
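HT-1080-NT; 750 cells/well; 5% FBS RPMI; 48 h compound, 37 degrees C; CellTiter-Glo luminescence; curve fitting and curve-class assignment.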
MCF10A rereplic = A quantitative high throughput screen for small molecules that induce DNA re-replication in MCF 10a normal breast cells | AID 624296, 2012 | actives 2.9% (n = 350,000) | MCF 10A DNA re-replication, Hoechst nuclear intensity, 48 h | Potency, µM (series often up to 46.1 µM), most hits filed as activators; further: nearly all actives have a fitted effect of over 50% in size
HT1080 IDH1KD tx = qHTS for induction of synthetic lethality in tumor cells producing 2HG: qHTS for the HT-1080-IDH1KD cell line; HT-1080 IDH1 knockdown viability, ATP luminescence, 48 h; Potency, µM (titrated, usually from 46.1 µM), actives largely listed as cytotoxic; actives 2% (n = 360,000)
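Assay cells: HT-1080 with IDH1 knockdown, 750 per well, RPMI/5% FBS. Exposure: 48 h at 37 °C following 2 h pre-incubation. Read: CellTiter-Glo luminescence; fitted concentration-response, curve class assigned.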
KB-V1 MDR tox = qHTS assay for MDR1-selective chemotherapeutics: Primary screen using the drug-selected MDR subline cells KB-V1 | KB-V1 MDR cells viability, CellTiter-Glo, 72 h | Potency, µM (highest dose often 46.1 µM), actives largely listed as cytotoxic | actives 3.4% (n = 400,000); further: nearly all actives have a fitted effect of over 60% in size
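Cytotoxicity toward P-gp-expressing KB-V1 cells was determined as loss of CellTiter-Glo luminescence after 72 h at 37 degrees C. Compounds were tested in quantitative HTS format across a concentration range, with curves fitted to normalized data.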
Numbers stand for hits; – = inactive; ? = inconclusive; · = no result shown; ! = a repeat was not active; [ ] = remark or other dose. Rows were chosen to be rich in hits. Some 7.9% of all compounds tested hit in one or more screens of this group. The call rests on the fitted dose curve; in most records, active means well fitted curve in the direction sought with a large enough effect; inconclusive means small, poorly fitted or top-dose-only effect, or another doubt; inactive means no such curve, though single readings can be large; an effect the other way counts as inactive or inconclusive.

SMILES | SW480 rereplic | KB-3-1 tox | HT1080-NT tox | MCF10A rereplic | HT1080 IDH1KD tx | KB-V1 MDR tox
O=C1c2ccccc2S(=O)(=O)c2cc(C(=O)N3CCN(c4c(Cl)cncc4Cl)CC3)ccc21 | – | – | – | ? | – | –
COC(=O)C1=C(C(=O)OC)C2OC1c1cc3ccccc3cc12 | 13µM | – | ? | ? | 3.3µM | –
C[C@]12CC[C@H]3[C@@H](CCC4=CC(=O)CC[C@@]43C)[C@@H]1CC[C@@H]2O | – | 10µM | ? | – | – | 3.7µM
CC12CCC(=O)C=C1CCC1C2CCC2(C)C(O)CCC12 (centres undefined) | – | ? | – | – | – | 4.1µM
C=C1C(=O)O[C@@H]2C[C@@H](C)[C@H]3C=CC(=O)[C@]3(O)C[C@@H]12 | ? | – | – | ? | – | –
Cc1ccc(-c2cc(-c3ccc(C)cc3)[n+](-c3ccccc3)c(-c3ccc(C)cc3)c2)cc1 | ? | 5.8µM | 5.2µM | ? | 7.3µM | –
COc1ccccc1-n1c(/C=C/c2ccccc2)nc2ccccc2c1=O | · | – | · | · | · | –
Cc1ccccc1-n1c(/C=C/c2ccccn2)nc2ccccc2c1=O | – | – | – | 18µM | – | ?
CCOC(=O)C1=C(C)N=C2c3ccccc3C(=O)C2C1c1ccc(Cl)cc1 (centres undefined) | – | – | ? | – | ? | –
C[n+]1c(-c2ccccc2)cc(-c2ccc(Cl)cc2)cc1-c1ccccc1 | ? | ? | ? | – | ? | –
CC(=O)c1cn(Cc2ccc(C#N)cc2)c2ccccc12 | 7.3µM | – | – | – | – | –
Cc1cccc2sc(NC(=O)c3cccn(Cc4ccccc4)c3=O)nc12 | · | – | · | · | · | –
O=c1c2ccccc2nc(/C=C/c2ccc(O)cc2)n1-c1ccccc1O | – | 21µM | – | 21µM | – | –
COc1cc(CN=C(C)c2c(O)n(C)c(=O)n(C)c2=O)cc(OC)c1 | – | ? | – | – | – | ?
CC(C)(C)OC(=O)COc1cc(OCC(=O)OC(C)(C)C)c2c(=O)cc(-c3ccccc3)oc2c1 | – | – | ? | – | ? | 21µM
O=C1CN(O)C(c2ccccc2Cl)=c2cc(Br)ccc2=N1 | – | – | – | 23µM | – | –
CCCc1nc(SCC(=O)N2CCc3ccccc3C2)c2ccccc2n1 | ? | – | ? | ? | ? | –
CCCOc1ccc(C2SCC(=O)Nc3c2c(C)nn3-c2cccc(C)c2)cc1OC (centres undefined) | · | ? | · | · | · | –
CCOC(=O)C1=C(Cc2ccc(Cl)cc2)C(=O)c2ccccc2C1=O | ? | – | 11µM | ? | 10µM | ?
O=P(O)(O)C(Cl)(Cl)P(=O)(O)O | – | · | · | – | · | ·
C#C[C@]1(O)CC[C@H]2[C@@H]3CCC4=CC(=O)CC[C@]4(C)[C@H]3CC[C@@]21C | – | – | – | – | – | –
COC(=O)[C@H](Cc1ccccc1)N(Cc1ccccc1)S(=O)(=O)N(Cc1ccccc1)[C@@H](Cc1ccccc1)C(=O)OC | –[9.22 µM] | ? | – | – | – | –
CCC(C)C1O[C@]2(C=CC1C)CC1CC(C/C=C(\C)[C@H](OC3CC(OC)C(O[C@H]4CC(OC)[C@@H](O)C(C)O4)C(C)O3)[C@@H](C)/C=C/C=C3\COC4C(O)C(C)=C[C@H](C(=O)O1)[C@@]34O)O2 (some centres undefined) | – | · | · | ? | · | ·
Cc1ccc(-n2c(/C=C\c3ccc(F)c(F)c3)nc3ccccc3c2=O)c(C)c1 | · | 2.9µM | · | · | · | 4.1µM
CCCN1CCCc2cc(CN)ccc21 | ? | – | ? | 13µM | ? | –
SMILES | SW480 rereplic | KB-3-1 tox | HT1080-NT tox | MCF10A rereplic | HT1080 IDH1KD tx | KB-V1 MDR tox
COc1ccc(/C=C/c2nc3ccccc3c(=O)n2-c2ccc(C)cc2)cc1O | · | – | · | · | · | –
CC12CCC(=O)C=C1CCC1C2C(O)CC2(C)C(O)CCC12 (centres undefined) | – | ? | – | – | – | ?
C[C@]12CC[C@@H](O)CC1=CCC1C2CC[C@]2(C)C(=O)[C@H](F)CC12 (some centres undefined) | – | – | – | – | – | –
O=C(CN1CCCCC1)c1cccc(Br)c1 | ? | – | – | – | – | –
COc1ccc(N=C(C)c2c(O)[nH]c(=O)[nH]c2=O)cc1 | – | – | ? | ? | ? | ?
CC/C(=N\Nc1cccc2ccccc12)c1c(O)[nH]c(=O)[nH]c1=O | – | – | – | ? | – | –
CC(=O)C1C(N2CC2)CC2C3CCC4=CC(=O)CCC4(C)C3CCC21C (centres undefined) | ? | ? | – | 16µM | – | ?
CCC1(c2ccccc2)CCC(=O)NC1=O (centres undefined) | – | · | · | – | · | ·
CCOC(=O)[C@]12Cc3cc(Cl)ccc3[C@H]1N(C1CCCCC1)C(=O)c1ccccc12 | · | 1.6µM | 2.3µM | · | 2.3µM | ?
Cc1cc(OC(=O)CCNC(=O)OC(C)(C)C)c2c3c(c(=O)oc2c1)CCC3 | – | – | – | – | – | –
CC([C@H](O)c1ccccc1)N(C)C (some centres undefined) | – | · | · | – | · | ·
CCCCn1c(NC(=O)c2ccc(Br)o2)c(C(=O)OCC)c2nc3ccccc3nc21 | 16µM! | – | ? | 18µM! | – | –
COc1cccc(-n2c(/C=C/c3cccc(C)c3)nc3ccccc3c2=O)c1 | · | – | · | · | · | –
CC(=NCc1ccc(F)cc1)c1c(O)n(C)c(=O)n(C)c1=O | – | 5.8µM | – | ? | ? | ?
Cc1ccc(-c2cc(-c3ccccc3)cc(-c3ccccc3)[n+]2-c2ccccc2)cc1 | –[9.22 µM] | ? | ? | 23µM | 12µM | –
COc1cccc(CNCC(O)(c2ccc(Cl)cc2)c2ccc(Cl)cc2)c1 | ? | ? | ? | ? | ? | 15µM
Cc1oc2cc3oc(=O)c(CCC(=O)N4CCCCC4)c(C)c3cc2c1C | · | – | · | · | · | –
Cc1cccc(OC(C)C(=O)NCC2(N(C)C)CCCCC2)c1C (centres undefined) | · | – | · | · | · | –
c1ccc(-c2nn(-c3ccccc3)[n+](-c3ccccc3)n2)cc1 | – | 7.3µM | – | – | ? | –
O=c1[nH]c(=O)n(CCc2ccc(F)cc2)c(O)c1C=NCc1ccc2c(c1)OCO2 | – | – | – | ? | – | –
CC(C)(C)c1ccc(C(=O)NC(=S)Nn2cnnc2)cc1 | – | – | – | ? | – | –
CCC(=Nc1ccc(OC)cc1OC)c1c(O)[nH]c(=O)[nH]c1=O | – | ? | – | ? | – | 10µM
CC1CC2C(C(O)CC3(C)C(O)CCC23)C2(C)CCC(=O)C=C12 (centres undefined) | – | 12µM | – | – | – | 6.5µM
CC12CCC3C(CC=C4CC(O)CCC43C)C1C/C(=C\c1cccc(F)c1)C2=O (centres undefined) | – | – | ? | 5.8µM | ? | –
CCc1ccc(OCC(=O)N2CCN(CCc3ccccn3)CC2)cc1 | · | – | · | · | · | –
C=CCn1c(O)c(C(CC)=Nc2cc(OC)ccc2OC)c(=O)[nH]c1=O | – | – | – | – | – | ?

High-throughput results deposited in PubChem BioAssay by National Center for Advancing Translational Sciences (NCATS).
